Read-out in assay [1]: Plasminogen activator inhibitor-1 (PAI1), SERPINE1 (gene 5054)
In words: BSK_MyoF_PAI1: BioMAP Diversity Plus: MyoF Assay for Plasminogen activator inhibitor-1 (PAI1) Biomarker Activity (AID 2284256). The following applies: primary human lung fibroblasts. In outline: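 Primary human lung fibroblasts treated with chemical for 24 h; PAI-1 levels quantified by ELISA relative to DMSO. Cytotoxicity was assessed in parallel cultures by SRB total-protein staining (0.1% SRB after 10% TCA fixation, 560 nm).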

Read-out in assay [2]: Interleukin-8 (IL8), CXCL8 (gene 3576)
In words: BSK_MyoF_IL8: BioMAP Diversity Plus: MyoF Assay for Interleukin-8 (IL8) Biomarker Activity (AID 2284261). The settings on record: primary human lung fibroblasts. In a few lines:
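Human lung fibroblast (MyoF system) cultures dosed for 24 h, then IL-8 measured by ELISA. Response taken relative to DMSO; parallel SRB total-protein staining for cytotoxicity.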

Read-out in a further assay: Decorin, DCN (gene 1634)
In words: BSK_MyoF_Decorin: BioMAP Diversity Plus: MyoF Assay for Decorin Biomarker Activity (AID 2284265). The settings on record: primary human lung fibroblasts. In outline: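 Human lung fibroblast cultures were dosed for 24 h, and decorin was then measured by ELISA. Parallel cultures were stained with sulforhodamine B for total protein as a cytotoxicity check. Gain of signal was fitted relative to DMSO.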

The nature of assay [3]: BSK_MyoF_SRB: Viability Assessment in the BioMAP Diversity Plus: MyoF Assay (AID 2284267).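 Further: total protein by SRB absorbance in parallel cultures as cytotoxicity measure.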 The following applies: primary human lung fibroblasts. In outline: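 Lung fibroblast cultures, 24 h post-dose; fix 10% TCA, stain 0.1% SRB, read 560 nm. Signal = total protein as cytotoxicity measure; fitted relative to DMSO negative control.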
Read-out in assay [4]: Matrix Metallopeptidase 1 (MMP1), MMP1 (gene 4312)
In words: BSK_MyoF_MMP1: BioMAP Diversity Plus: MyoF Assay for Matrix Metallopeptidase 1 (MMP1) Biomarker Activity (AID 2284268). The following applies: primary human lung fibroblasts. In a few lines: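 Human lung fibroblast primary cells; MMP1 measured by ELISA 24 h after dosing, fitted in the positive direction relative to DMSO. Parallel SRB staining (0.1%, after 10% TCA fixation, 560 nm) assesses overt cytotoxicity.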

Read-out in assay [5]: TIMP metallopeptidase inhibitor 1 (TIMP1), TIMP1 (gene 7076)
In words: BSK_MyoF_TIMP1: BioMAP Diversity Plus: MyoF Assay for TIMP metallopeptidase inhibitor 1 (TIMP1) Biomarker Activity (AID 2284269). The following applies: primary human lung fibroblasts. In outline:
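TIMP-1 levels were determined by ELISA in human lung fibroblasts treated for 24 h. DMSO served as negative control and baseline for upward curve fitting.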

Read-out in a further assay: CD69, CD69 (gene 969)
In words: BSK_IMphg_CD69: BioMAP Diversity Plus: IMphg Assay for CD69 Biomarker Activity (AID 2284257). The settings on record: primary human endothelial cells with macrophages. In a few lines:
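Readout is ELISA for CD69 in primary human venular endothelial cell/macrophage co-culture, taken at 24 h post-dosing. SRB staining of parallel cultures gauged overt cytotoxicity; signal increase versus DMSO defined activity.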

Read-out in assay [6]: Eotaxin 3, CCL26 (gene 10344)
In words: BSK_BF4T_Eotaxin3: BioMAP Diversity Plus: BF4T Assay for Eotaxin 3 Biomarker Activity (AID 2284258). The following applies: primary human bronchial epithelial cells with fibroblasts. In outline: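 ELISA measurement of Eotaxin-3 after 24 h chemical exposure in a bronchial epithelial/dermal fibroblast co-culture, with DMSO as baseline. Parallel SRB staining (0.1% SRB after 10% TCA fixation, 560 nm) flagged overt cytotoxicity.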

Read-out in assay [7]: Monocyte Chemoattractant Protein-1 (MCP1), CCL2 (gene 6347)
In words: BSK_BF4T_MCP1: BioMAP Diversity Plus: BF4T Assay for Monocyte Chemoattractant Protein-1 (MCP1) Biomarker Activity (AID 2284259). The settings on record: primary human bronchial epithelial cells with fibroblasts. In a few lines: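 MCP-1 ELISA readout taken 24 h after dosing in the BF4T system (bronchial epithelial cells plus dermal fibroblasts). Parallel SRB total-protein staining flagged cytotoxicity; DMSO served as baseline, positive fitting direction.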

Read-out in assay [8]: Intercellular Adhesion Molecule 1 (ICAM1), ICAM1 (gene 3383)
In words: BSK_BF4T_ICAM1: BioMAP Diversity Plus: BF4T Assay for Intercellular Adhesion Molecule 1 (ICAM1) Biomarker Activity (AID 2284260). The settings on record: primary human bronchial epithelial cells with fibroblasts. In outline: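 ICAM-1 levels measured by ELISA after 24 h chemical treatment of bronchial epithelial cell/dermal fibroblast co-cultures, read against DMSO baseline. Overt cytotoxicity checked in parallel cultures by sulforhodamine B staining.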

Read-out in the next assay: CD90, THY1 (gene 7070)
In words: BSK_BF4T_CD90: BioMAP Diversity Plus: BF4T Assay for CD90 Biomarker Activity (AID 2284262). The following applies: primary human bronchial epithelial cells with fibroblasts. In outline:
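CD90 levels by ELISA after 24 h treatment of human bronchial epithelial cell/dermal fibroblast cultures, analysed versus DMSO. Overt cytotoxicity checked in parallel cultures by sulforhodamine B staining.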

Read-out in assay [9]: Interleukin-8 (IL8), CXCL8 (gene 3576)
Kind of assay: BSK_BF4T_IL8: BioMAP Diversity Plus: BF4T Assay for Interleukin-8 (IL8) Biomarker Activity (AID 2284263). The following applies: primary human bronchial epithelial cells with fibroblasts. In a few lines: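 Human bronchial epithelial cells with dermal fibroblasts co-culture; IL-8 measured by ELISA 24 hours after dosing, fitted vs DMSO. Cytotoxicity tracked in parallel cultures by SRB total-protein staining.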

Read-out in assay [10]: Interleukin-1 alpha (IL1a), IL1A (gene 3552)
In words: BSK_BF4T_IL1a: BioMAP Diversity Plus: BF4T Assay for Interleukin-1 alpha (IL1a) Biomarker Activity (AID 2284264). The settings on record: primary human bronchial epithelial cells with fibroblasts. In outline:
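ELISA read-out of IL-1α from bronchial epithelial cell/dermal fibroblast co-cultures 24 h after compound addition. Increases scored against DMSO negative control. Cytotoxicity monitored by sulforhodamine B staining of parallel cultures.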

Read-out in a further assay: KRT18 (gene 3875)
In words: BSK_BF4T_Keratin818: BioMAP Diversity Plus: BF4T Assay for Keratin 818 Biomarker Activity (AID 2284266). The settings on record: primary human bronchial epithelial cells with fibroblasts. In a few lines: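 Keratin 8/18 levels quantified by ELISA after 24 h chemical treatment of bronchial epithelial cell/dermal fibroblast co-cultures, fitted in positive direction relative to DMSO. Parallel SRB staining tracks overt cytotoxicity.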

Read-out in assay [11]: Matrix Metallopeptidase 1 (MMP1), MMP1 (gene 4312)
In words: BSK_BF4T_MMP1: BioMAP Diversity Plus: BF4T Assay for Matrix Metallopeptidase 1 (MMP1) Biomarker Activity (AID 2284270). The following applies: primary human bronchial epithelial cells with fibroblasts. In a few lines:
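MMP-1 quantified by ELISA in primary human bronchial epithelial/dermal fibroblast co-cultures, 24 hours post-dosing, with DMSO as baseline; parallel sulforhodamine B staining (560 nm) tracks overt cytotoxicity.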

Read-out in assay [12]: Matrix Metallopeptidase 3 (MMP3), MMP3 (gene 4314)
In words: BSK_BF4T_MMP3: BioMAP Diversity Plus: BF4T Assay for Matrix Metallopeptidase 3 (MMP3) Biomarker Activity (AID 2284271). The following applies: primary human bronchial epithelial cells with fibroblasts. In a few lines: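 MMP-3 level read by ELISA after 24 h chemical exposure of bronchial epithelial cell/dermal fibroblast co-cultures, fitted upward relative to DMSO. Parallel cultures stained with 0.1% SRB after TCA fixation gauge overt cytotoxicity.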

Read-out in assay [13]: Tissue plasminogen activator (tPA), PLAT (gene 5327)
Kind of assay: BSK_BF4T_tPA: BioMAP Diversity Plus: BF4T Assay for Tissue plasminogen activator (tPA) Biomarker Activity (AID 2284272). The following applies: primary human bronchial epithelial cells with fibroblasts. In outline:
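tPA level quantified by ELISA at 24 h post-treatment in bronchial epithelial/dermal fibroblast co-cultures, gain of signal scored against DMSO baseline. Parallel cultures stained with 0.1% SRB (560 nm) to flag overt cytotoxicity.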

Read-out in assay [14]: Plasminogen Activator Inhibitor-1 (PAI1), SERPINE1 (gene 5054)
In words: BSK_BF4T_PAI1: BioMAP Diversity Plus: BF4T Assay for Plasminogen Activator Inhibitor-1 (PAI1) Biomarker Activity (AID 2284273). The settings on record: primary human bronchial epithelial cells with fibroblasts. In a few lines:
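PAI-1 levels quantified by ELISA 24 h post-dosing in bronchial epithelial cell plus dermal fibroblast cultures. Signal gain referenced to DMSO baseline. Sulforhodamine B total-protein staining of parallel wells checked cytotoxicity.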

A short description of assay [15]: BSK_BF4T_SRB: Viability Assessment in the BioMAP Diversity Plus: BF4T Assay (AID 2284274). The following applies: primary human bronchial epithelial cells with fibroblasts. In outline:
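Cytotoxicity measured as total protein: cells fixed with 10% TCA, stained with 0.1% SRB, read at 560 nm. Bronchial epithelial/dermal fibroblast co-culture, 24 h after dosing, with positive-direction fitting relative to DMSO.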

Read-out in assay [16]: urokinase Plasminogen Activator (uPA), PLAU (gene 5328)
In words: BSK_BF4T_uPA: BioMAP Diversity Plus: BF4T Assay for urokinase Plasminogen Activator (uPA) Biomarker Activity (AID 2284275). The settings on record: primary human bronchial epithelial cells with fibroblasts. In a few lines: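 uPA levels measured by ELISA at 24 hours in BF4T cultures (bronchial epithelial cells plus dermal fibroblasts) and compared with DMSO; cytotoxicity tracked in parallel cultures by sulforhodamine B staining.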

Each structure is given as a SMILES string. Values joined by “and” are separate entries in the source; they are usually repeats but may differ in a detail not shown here. Equal entries are not always repeated. Where a structure was tested more than once in an assay, its records may differ in their call. Active and inactive are the calls of the source. How the source made its calls: active means hit-call score of the fitted dose curve at least 0.9, where 1 is the maximum; inactive means score below 0.9.

In PubChem BioAssay (EPA / NIEHS) one finds outcome and AC50 data, which are given here for eight compounds.

As usually defined, the AC50 is the midpoint of the concentration-response curve, whichever way the signal moves.

For the compound `Nc1ccc(-c2ccc(N)c(Cl)c2)cc1Cl`, the outcome in assay [1] is “inactive”; with Decorin, DCN (gene 1634), “inactive”; in assay [5], “inactive”. For the same compound, the AC50 is 2.04 µM (active) in assay [2], 24.9 µM (active) in assay [3] and 7.38 µM (active) in assay [4].

As to `CCOP(=S)(OCC)SCCS(=O)(=O)CC`, the outcome in [1] was “inactive”; in [2], “inactive”; with Decorin, DCN (gene 1634) it was “inactive”; in assay [3], “inactive”; in assay [4], “inactive”; in [5] it was “inactive”.

Consider `ClC(Cl)=C(Cl)C(Cl)=C(Cl)Cl`, for which the outcome was “inactive” in [1]; “inactive” with Decorin, DCN (gene 1634); “inactive” in [3]; “inactive” in [4]; “inactive” in assay [5]. Also, the AC50 in assay [2] was 15.1 µM (active).

Regarding `CCNc1nc(NC(C)(C)C)nc(SC)n1`, the outcome in assay [1] was “inactive”; in [2], “inactive”; in the assay with Decorin, DCN (gene 1634) it was “inactive”; in assay [3], “inactive”; in [5], “inactive”. Moreover, in assay [4], the AC50 was 31.5 µM (active).

Regarding `CC(C)c1ccc(CO)cc1`, the outcome in assay [1] is “inactive”; in assay [2], “inactive”; in the assay with Decorin, DCN (gene 1634), “inactive”; in assay [3], “inactive”; in assay [4], “inactive”; in assay [5], “inactive”.

Regarding `CC1(C)Cc2cccc(O)c2O1`, the outcome in assay [1] was “inactive”; in [2], “inactive”; with Decorin, DCN (gene 1634), “inactive”; in assay [3], “inactive”; in assay [4] it was “inactive”; in assay [5], “inactive”.

As for `O=C(O)C(F)(F)C(F)(F)C(F)(F)C(F)(F)C(F)(F)C(F)(F)C(F)(F)C(F)(F)C(F)(F)C(F)(F)F`, the AC50 is 5.52 µM (active) and 6.52 µM (active) in assay [1]; 3.14 µM (active) and 3.33 µM (active) in assay [6]; 5.55 µM (active) and 5.18 µM (active) in [7]; 5.15 µM (active) and 4.51 µM (active) in assay [8]; 6.34 µM (active) and 6.43 µM (active) in assay [2]; 4.83 µM (active) with CD90, THY1 (gene 7070). Also, the AC50 in assay [9] is 5.82 µM (active) and 5.74 µM (active); in assay [10], 5.56 µM (active) and 6.17 µM (active); in the assay with Decorin, DCN (gene 1634), 5.02 µM (active) and 5.16 µM (active); with KRT18 (gene 3875), 5.05 µM (active) and 5.17 µM (active); in assay [3] it was 5.01 µM (active) and 5.05 µM (active); in assay [5] it was 4.33 µM (active) and 5.2 µM (active). The AC50 in assay [11] is 5.11 µM (active) and 5.66 µM (active); in assay [12], 5.26 µM (active) and 3.33 µM (active); in assay [13] it was 4.42 µM (active) and 5.58 µM (active); in [14], 5.2 µM (active) and 6.13 µM (active); in assay [15], 5.49 µM (active) and 5.63 µM (active); in assay [16], 6.49 µM (active) and 6.17 µM (active). The outcome was “inactive” with CD69, CD69 (gene 969); “inactive” in the assay with CD90, THY1 (gene 7070); “inactive” in assay [4].

In the case of `COC[C@H](C)N(C(=O)CCl)c1c(C)csc1C`, the outcome was “inactive” in assay [1]; “inactive” in assay [2]; “inactive” in the assay with Decorin, DCN (gene 1634); “inactive” in assay [3]; “inactive” in [4]; “inactive” in assay [5].
